# An excerpt weighted towards active compounds, which were near 2.1% of everything screened.
# KLF5 inhibitor: kruppel-like factor 5 inhibition | AID 1700 | 0.23% of 290,000 active | inhibition, % at 5 µM | DLD-1 KLF5 promoter-luciferase reporter, luminescence;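 active means inhibition above a per-plate limit of that plate's mean compound inhibition plus 3 SD, cut at about 60% in these data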;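 further: higher means less KLF5 promoter-driven luciferase light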
# aSyn 5UTR inh: 5' untranslated region of α-synuclein, MLPCN primary screen | alpha-synuclein 5'UTR reporter, inhibitor activity | inhibition, % (tested at 7.5 µM) | 0.82% of 300,000 active; in the data active means inhibition above about 60%;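 further: H4 neuroglioblastoma cells stably carrying SNCA 5'UTR luciferase fusion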
# BaF3 tox: counter-screen for JAK2V617F inhibitors: parental Ba/F3 viability inhibitors | CellTiter-Glo ATP luminescence | 1.1% of 220,000 active | inhibition, % at 5.6 µM | AID 1486;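 active means inhibition above a per-campaign cutoff, the mean inhibition of all tested compounds plus 3 SD, cut at about 27% in these data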
# Ba/F3 V617F tox: loss of viability in JAK2V617F-driven Ba/F3 cells | Ba/F3 EpoR-JAK2V617F viability, ATP luminescence | inhibition, % at 5.6 µM | 1.1% of 220,000 active;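 active means inhibition above the campaign mean plus 3 SD over all tested compounds, cut at about 24% in these data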;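 further: cytokine-independent growth of Ba/F3 cells driven by EpoR plus mutant JAK2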
# APP 5UTR inh: APP translation inhibition; SH-SY5Y APP 5'UTR-luciferase reporter, luminescence; inhibition, % at 2 µM; 0.82% of 190,000 active; AID 1285;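 active means inhibition above a set limit, derived from the sample mean plus 3 SD, cut at about 45% in these data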
# IEC-6 tox: kills IEC-6 intestinal cells in KLF5 counter-screen. inhibition, % at 5 µM. IEC-6 cytotoxicity, luminescence viability. AID 1825. 0.78% of 290,000 active
# IEC-6 tox confirm: IEC-6 cytotoxicity, confirmation assay; shares compounds with IEC-6 tox; inhibition, % at 5 µM; 63% of 1,900 active; IEC-6 rat intestinal epithelial viability, luminescence
# A number is an active result; i = inactive; ? = inconclusive; nt = not tested or not shown. Unless noted, no stated cut-off is given here; in the data, active means inhibition above about 22%; inactive means the rest.
SMILES,KLF5 inhibitor,aSyn 5UTR inh,BaF3 tox,Ba/F3 V617F tox,APP 5UTR inh,IEC-6 tox,IEC-6 tox confirm
C#CC(=O)N(c1ccc(OC)c(OC)c1)C(C(=O)NC1CCCC1)c1cccs1 (stereo unspecified),i,i,52,99,i,100,79
CCCC(=O)Nc1nc2ccc(NC(=O)c3ccccc3F)cc2s1,i,i,80.5,82.0,75.8,75.4,55.4
CCCCCCCn1ccc(=N)cc1,i,?,77,97,i,23,32
O=c1[nH]c(=O)n([C@H]2C[C@H](O)[C@@H](CO)O2)cc1C(F)(F)F,i,77,88,96,59,85,80
COc1ccccc1N1CCN(CCCCOc2c(OC)cccc2OC)CC1,i,i,nt,nt,nt,i,nt
C/C(=N\Nc1nc(C)cc(-c2ccccc2)n1)c1ccccc1,i,i,nt,nt,nt,26,i
CCn1c(C)nc2cc(C(=O)N/N=C/c3ccc(OC)cc3)ccc21,i,i,i,i,i,i,nt
COc1ccc(NS(=O)(=O)c2cc(OC)ccc2NC(=O)c2cc(C)oc2C)cc1,i,i,65.9,62.3,53.6,45.4,29.9
Cc1ccc(S(=O)(=O)Nc2cccc3cccnc23)cc1,i,63.4,i,i,i,32.1,100.2
CC1CCC(N2CCNCC2)CC1 (stereo unspecified),i,i,i,i,i,i,nt
COc1ccc(CN(C(=O)Cn2nnc(-c3ccc(C)o3)n2)C(C(=O)NCC2CCCO2)c2ccco2)cc1 (stereo unspecified),i,i,i,i,i,i,nt
CCn1c(=O)c2cc(C(=O)NCCCOC)sc2c2ccccc21,i,i,nt,nt,nt,22.3,i
COc1ccc(-n2ncc(C(=O)NC3CC3)c2C2CCN(C(=O)OC(C)(C)C)CC2)cc1,i,i,nt,nt,nt,i,nt
CC(C)C(=O)NC(c1cccc([N+](=O)[O-])c1)c1ccc2cccnc2c1O (stereo unspecified),79,91,nt,nt,nt,25,67
CSc1ncccc1C(=O)OCC(=O)N(CC(C)C)c1c(N)n(Cc2ccccc2)c(=O)[nH]c1=O,i,i,nt,nt,nt,i,nt
COc1ccc(N(C(=O)Cc2cccs2)C(C(=O)NC2CCCC2)c2ccncc2)cc1OC (stereo unspecified),i,i,nt,nt,nt,i,nt
O=C(c1ccco1)N1CCN(Cc2cccc3ccccc23)CC1,i,i,nt,nt,nt,26,i
CCC(=NCCc1c(C)[nH]c2ccccc12)C1=C(O)CC(c2ccccc2)CC1=O (stereo unspecified),i,i,i,i,i,i,nt
COc1cccc(C(=O)N/N=C(/CCC(=O)O)c2ccccc2)c1,i,i,i,i,i,i,nt
Cc1ccnc(Nc2nc(-c3ccc(O)c(O)c3)cs2)c1,i,i,nt,nt,nt,36,i
C/C(=N\NC(=O)c1ccc(C)cc1)c1c(C)[nH]n(-c2ccccc2)c1=O,i,66.8,nt,nt,nt,43.5,25.4
CCCCCCn1c2c(c(=N)c3c1CCC3)CCC2,i,67.3,78.1,97.6,i,23.5,26.1
OC(CNCCc1ccccc1)COc1ccc(OCC(O)CNCCc2ccccc2)cc1 (stereo unspecified),i,107,i,i,nt,26,42
CN(C(=O)CO/N=C/c1ccc(OC(F)F)cc1)C1CCS(=O)(=O)C1 (stereo unspecified),i,i,i,i,i,i,nt
O=C(NCc1ccco1)C1CCCN(c2nnc(-n3cccc3)s2)C1 (stereo unspecified),i,i,nt,nt,nt,i,nt
SMILES,KLF5 inhibitor,aSyn 5UTR inh,BaF3 tox,Ba/F3 V617F tox,APP 5UTR inh,IEC-6 tox,IEC-6 tox confirm
COc1ccc2cc3cc(C(=O)NCc4cccnc4)oc3nc2c1,i,i,i,i,i,i,nt
Cc1ccc2cc(C#N)c(N3CCCN(C(=S)NCCCN(C)C)CC3)nc2c1,i,i,nt,nt,nt,i,nt
COc1cccc(NS(=O)(=O)c2ccc3c(c2)CCN3C(C)=O)c1,i,i,nt,nt,nt,i,nt
CC1(C)N=C(N)N=C(N)N1c1cccc(C(=O)O)c1,i,i,i,i,i,36.8,i
Cc1c(Cl)c(C(=O)NNC(=S)Nc2ccc(F)cc2)nn1C,i,i,i,i,i,i,nt
Cc1cc(C)nc(/N=C(\N)Nc2cccc(OCc3ccccc3)c2)n1,i,i,i,i,nt,i,nt
CS(=O)(=O)c1ncc(Cl)c(C(=O)Nc2ccc3ccccc3c2)n1,i,i,52,83,96,24,i
Cc1cc([N+](=O)[O-])nn1CC(=O)Nc1ccc(Cl)cn1,i,i,i,i,i,i,nt
O=C(CCCc1nc2ccccc2s1)NNC(=O)CCN1CCN(Cc2ccccc2)CC1,i,i,i,i,i,i,nt
c1ccc(CNc2nc(-c3ccccn3)nc3ccccc23)cc1,i,i,nt,nt,nt,i,nt
COc1ccc(Nc2nc(N)c(C(=O)c3ccc(F)cc3)s2)cc1,i,70,nt,nt,nt,74,57
COc1cccc(CNC(=O)Cn2cccc2C(=O)c2ccccc2C)c1,i,i,nt,nt,nt,i,nt
COc1cccc(/C=N/NC(N)=S)c1OCc1ccccc1Cl,i,i,i,i,i,i,nt
NC(=O)COC(=O)c1ccccc1SCC(=O)NC1CCCCCC1,i,i,i,i,i,i,nt
COC(=O)COc1ccc(NC(=O)C(c2ccccc2)c2ccccc2)cc1,i,i,nt,nt,nt,24.7,i
Cc1cnc(NC(=O)CCc2ccccc2)s1,i,i,nt,nt,nt,31.0,i
COc1ccc(-c2nc(-c3ccccn3)ncc2S(C)(=O)=O)cc1,i,i,i,i,i,i,nt
Cc1ccc(C(=S)N2CCN(Cc3ccccc3)CC2)cc1,i,i,i,i,i,i,nt
O=C(CSc1nc(-c2ccco2)cc(C(F)(F)F)n1)Nc1cccnc1,i,i,i,i,i,29,i
C/C(=N/Nc1ccc([N+](=O)[O-])cc1)c1c[nH]c2ccccc12,i,i,nt,nt,nt,24,22
COc1ccccc1C(=O)COC(=O)c1ccc(N(C)C)cc1,i,i,i,i,i,i,nt
CCOc1ccc(/C=N/NC(=O)c2cc3c(OC)cc(OC)c(OC)c3[nH]2)cc1,i,i,nt,nt,nt,i,nt
COc1cc(C(=O)Nc2ccc(NC(=O)C3CC3)nc2)cc(OC)c1OC,i,i,i,i,i,95.1,i
Cc1ccc(Nc2nc(N)nc(CCl)n2)c(C)c1,i,i,30,99,nt,100,i
Cc1ccc2nc(SCC(=O)Nc3cc(C(F)(F)F)ccc3N3CCOCC3)[nH]c2c1,i,96,75,78,94,82,60
O=C(Nc1ccc(Cl)c(Cl)c1)Nc1ccon1,i,i,nt,nt,nt,74.0,58.1
CCC1CCCCN1CCCNC(=O)C1CCN(Cc2nc(-c3ccc(Cl)cc3)oc2C)CC1 (stereo unspecified),i,i,nt,nt,nt,47,70
COC(=O)c1ccc(NC(=O)CSc2nc(=O)n3cccc(C)c3n2)cc1,nt,i,nt,nt,nt,nt,nt
C(=C\c1ccccc1)/CSc1nnc(-c2ccccc2)n1Cc1ccco1,i,i,i,40.7,i,34.2,35.6
c1ccc(CCNc2ccnc3cc4ccccc4cc23)cc1,i,117,43,53,i,87,43
